Reference: ChEMBL document CHEMBL4513146, “CO-ADD screening of Karazin Kharkiv National University (Ukraine) compounds”
Entries with a potency or affinity are not part of this list.

tested on: Klebsiella pneumoniae; conditions: Concentration 32 ug.mL-1;; ASSAY_TEST Inhibition of Bacterial Growth; detection method Absorption (OD600); MEDIA CAMHB; plate type 384well; NBS; CORNING #3640; time 18 hr

SMILES | Inhibition
COC(=O)c1ccccc1NC(=O)Cn1nc2c3cc(-c4ccc(Cl)cc4)nn3ccn2c1=O | 3.97%
CCCN(C)c1nccn2c(=O)n(CC(=O)Nc3ccc(F)cc3)nc12 | 16.44%
COc1ccc(NC(=O)Cn2nc3cc(C)nc(Nc4ccc(F)cc4)n3c2=O)cc1F | 11.33%
COc1ccc(NC(=O)Cn2c(=O)c3nnc(C)n3c3ccccc32)cc1Cl | 11.31%
Cc1ccc(NC(=O)CSc2nc3ccccc3n3c(C)nnc23)cc1C | -6.18%
O=C(Cn1nc2c3c4c(sc3ncn2c1=O)CCCC4)NCc1ccc(F)cc1 | 9.92%
COc1ccc(NC(=O)Cn2nc3c(N4CCCC4)nccn3c2=O)cc1Cl | 15.87%
CC(C)NC(=O)CSc1nnc2c(=O)n(-c3ccccc3)ccn12 | 11.98%
CCc1ccc(N(Cc2ccccc2F)S(=O)(=O)c2cccn3c(CC)nnc23)cc1 | 6.04%
COc1ccc(N(Cc2ccc(C)cc2)S(=O)(=O)c2ccc3nnc(C)n3c2)cc1 | -1.06%
CCCn1c(=O)c2sccc2n2c(=O)n(CC(=O)c3ccccc3)nc12 | 3.65%
CCCCc1ccc(NC(=O)Cn2nc3c(N4CC(C)CC(C)C4)nccn3c2=O)cc1 (stereo not drawn) | 3.89%
Cc1cccc(CN(c2ccc(C(C)C)cc2)S(=O)(=O)c2cccn3c(C)nnc23)c1 | 9.59%
CC(C)c1nnc2c(=O)n(CC(=O)Nc3ccc(Br)cc3F)c3ccccc3n12 | 12.63%
Cc1ccc(-c2ccc3nnc(CCC(=O)NCc4ccc(C(F)(F)F)cc4)n3n2)cc1C | 11.76%
Cc1cc2nn(CC(=O)Nc3cc(F)ccc3C)c(=O)n2c(Nc2ccc(F)c(C)c2)n1 | 15.58%
Cc1ccc(C)c(CN(c2ccc(F)c(F)c2)S(=O)(=O)c2cccn3cnnc23)c1 | -0.76%
CC(=O)c1cccc(NC(=O)Cn2nc3c(N4CCN(c5ccccc5C)CC4)nccn3c2=O)c1 | 15.26%
CSc1cccc(NC(=O)Cn2c(=O)c3nnc(C)n3c3ccccc32)c1 | 4.53%
O=C(Cn1nc2c3cc(F)ccc3ncn2c1=O)Nc1ccc2c(c1)OCO2 | 1.07%

SMILES | Inhibition
Cc1oc(-c2cccc(Cl)c2)nc1CSc1nc2ccccc2n2c(C(C)C)nnc12 | 8.12%
Cc1cc(C)cc(Oc2nccn3c(=O)n(CC(=O)Nc4ccc(Cl)cc4F)nc23)c1 | 14.33%
COC(=O)c1sccc1NC(=O)Cn1nc2c(Oc3ccc(C)cc3)nc3ccccc3n2c1=O | 13.09%
COc1cccc(Oc2nccn3c(=O)n(CC(=O)Nc4ccc(C)cc4Cl)nc23)c1 | 11.4%
CCOc1ccc(-n2ccn3c(SCC(=O)c4c(C)[nH]c5ccccc45)nnc3c2=O)cc1 | 3.78%
O=C(Cn1nc2c(N3CCOCC3)nccn2c1=O)Nc1ccccc1Br | 13.49%
CCN(CCCNC(=O)CCc1nnc2ccc(-c3ccc(C)c(C)c3)nn12)c1ccccc1 | 13.51%
CC(C)c1ccc(NC(=O)Cn2nc3ccc(SCc4ccc(Cl)cc4)nn3c2=O)cc1 | 6.44%
CCOc1ccc(NC(=O)Cn2nc3c(Sc4ccc(C)cc4C)nccn3c2=O)cc1 | 3.27%
Cc1ccc(Oc2nccn3c(=O)n(CC(=O)Nc4ccccc4C(F)(F)F)nc23)cc1 | 6.49%
CC(C)c1nnc2c(=O)n(CC(=O)Nc3cccc(C#N)c3)c3ccccc3n12 | 14.72%
CSc1cccc(NC(=O)Cn2nc3c(N4CCCC4)nccn3c2=O)c1 | 1.74%
O=C(CSc1nnc2c(=O)n(-c3cccc(F)c3)ccn12)NCCc1ccccc1 | -3.34%
CCOc1ccc(-n2ccn3c(SCC(=O)NCc4cccc(OC)c4OC)nnc3c2=O)cc1 | 14.82%
COc1cccc(-n2ccn3c(SCC(=O)Nc4ccccc4F)nnc3c2=O)c1 | 7.91%
CCc1ccccc1Sc1nccn2c(=O)n(CC(=O)N3CCN(c4ccccc4)CC3)nc12 | -1.73%
O=C(Cn1nc2c3sc(N4CCCC4)nc3ncn2c1=O)Nc1ccccc1Cl | 7.88%
O=S(=O)(c1ccc2nncn2c1)N(Cc1ccccc1F)c1ccc(F)c(F)c1 | -0.52%
CC(C)c1nnc2c(=O)n(CC(=O)Nc3cccc(Br)c3)c3ccccc3n12 | 13.24%

tested on: Candida albicans; conditions: Concentration 32 ug.mL-1; ASSAY_TEST Inhibition of Fungal Growth; detection method Absorption (OD530)

SMILES | Inhibition
COC(=O)c1ccccc1NC(=O)Cn1nc2c3cc(-c4ccc(Cl)cc4)nn3ccn2c1=O | 0.23%
CCCN(C)c1nccn2c(=O)n(CC(=O)Nc3ccc(F)cc3)nc12 | 1.98%
COc1ccc(NC(=O)Cn2nc3cc(C)nc(Nc4ccc(F)cc4)n3c2=O)cc1F | 2.69%
COc1ccc(NC(=O)Cn2c(=O)c3nnc(C)n3c3ccccc32)cc1Cl | 0.53%
Cc1ccc(NC(=O)CSc2nc3ccccc3n3c(C)nnc23)cc1C | 44.31%
O=C(Cn1nc2c3c4c(sc3ncn2c1=O)CCCC4)NCc1ccc(F)cc1 | 15.82%
COc1ccc(NC(=O)Cn2nc3c(N4CCCC4)nccn3c2=O)cc1Cl | 1.28%
CC(C)NC(=O)CSc1nnc2c(=O)n(-c3ccccc3)ccn12 | 2.07%
CCc1ccc(N(Cc2ccccc2F)S(=O)(=O)c2cccn3c(CC)nnc23)cc1 | 4.59%
COc1ccc(N(Cc2ccc(C)cc2)S(=O)(=O)c2ccc3nnc(C)n3c2)cc1 | 4.08%
CCCn1c(=O)c2sccc2n2c(=O)n(CC(=O)c3ccccc3)nc12 | 4.43%
CCCCc1ccc(NC(=O)Cn2nc3c(N4CC(C)CC(C)C4)nccn3c2=O)cc1 (stereo not drawn) | 4.16%
Cc1cccc(CN(c2ccc(C(C)C)cc2)S(=O)(=O)c2cccn3c(C)nnc23)c1 | 3.05%
CC(C)c1nnc2c(=O)n(CC(=O)Nc3ccc(Br)cc3F)c3ccccc3n12 | 1.97%
Cc1ccc(-c2ccc3nnc(CCC(=O)NCc4ccc(C(F)(F)F)cc4)n3n2)cc1C | 2.25%
Cc1cc2nn(CC(=O)Nc3cc(F)ccc3C)c(=O)n2c(Nc2ccc(F)c(C)c2)n1 | 4.23%
Cc1ccc(C)c(CN(c2ccc(F)c(F)c2)S(=O)(=O)c2cccn3cnnc23)c1 | 1.83%
CC(=O)c1cccc(NC(=O)Cn2nc3c(N4CCN(c5ccccc5C)CC4)nccn3c2=O)c1 | 5.86%
CSc1cccc(NC(=O)Cn2c(=O)c3nnc(C)n3c3ccccc32)c1 | 4.76%
O=C(Cn1nc2c3cc(F)ccc3ncn2c1=O)Nc1ccc2c(c1)OCO2 | 3.33%

SMILES | Inhibition
Cc1oc(-c2cccc(Cl)c2)nc1CSc1nc2ccccc2n2c(C(C)C)nnc12 | 1.38%
Cc1cc(C)cc(Oc2nccn3c(=O)n(CC(=O)Nc4ccc(Cl)cc4F)nc23)c1 | 0.59%
COC(=O)c1sccc1NC(=O)Cn1nc2c(Oc3ccc(C)cc3)nc3ccccc3n2c1=O | 3.6%
COc1cccc(Oc2nccn3c(=O)n(CC(=O)Nc4ccc(C)cc4Cl)nc23)c1 | 4.48%
CCOc1ccc(-n2ccn3c(SCC(=O)c4c(C)[nH]c5ccccc45)nnc3c2=O)cc1 | 2.22%
O=C(Cn1nc2c(N3CCOCC3)nccn2c1=O)Nc1ccccc1Br | 4.41%
CCN(CCCNC(=O)CCc1nnc2ccc(-c3ccc(C)c(C)c3)nn12)c1ccccc1 | 13.02%
CC(C)c1ccc(NC(=O)Cn2nc3ccc(SCc4ccc(Cl)cc4)nn3c2=O)cc1 | 14.48%
CCOc1ccc(NC(=O)Cn2nc3c(Sc4ccc(C)cc4C)nccn3c2=O)cc1 | 6.36%
Cc1ccc(Oc2nccn3c(=O)n(CC(=O)Nc4ccccc4C(F)(F)F)nc23)cc1 | 0.6%
CC(C)c1nnc2c(=O)n(CC(=O)Nc3cccc(C#N)c3)c3ccccc3n12 | 2.88%
CSc1cccc(NC(=O)Cn2nc3c(N4CCCC4)nccn3c2=O)c1 | 3.86%
O=C(CSc1nnc2c(=O)n(-c3cccc(F)c3)ccn12)NCCc1ccccc1 | 5.41%
CCOc1ccc(-n2ccn3c(SCC(=O)NCc4cccc(OC)c4OC)nnc3c2=O)cc1 | 1.5%
COc1cccc(-n2ccn3c(SCC(=O)Nc4ccccc4F)nnc3c2=O)c1 | 2.83%
CCc1ccccc1Sc1nccn2c(=O)n(CC(=O)N3CCN(c4ccccc4)CC3)nc12 | 3.92%
O=C(Cn1nc2c3sc(N4CCCC4)nc3ncn2c1=O)Nc1ccccc1Cl | 4.36%
O=S(=O)(c1ccc2nncn2c1)N(Cc1ccccc1F)c1ccc(F)c(F)c1 | 1.44%
CC(C)c1nnc2c(=O)n(CC(=O)Nc3cccc(Br)c3)c3ccccc3n12 | 6.25%
